Screens from PubChem BioAssay.
Hits are enriched below; roughly 32% of the tested compounds scored in any of these assays.
CYP2C19 act: human CYP2C19 activators, primary screen, biochemical, luminescence; Cytochrome P450 2C19 (Homo sapiens), P33261; 96,000 tested, under 10 active; activation factor at 5 µM; recombinant CYP2C19, luciferin-H EGE luminescence; hits give high values; 0 = fully inhibited enzyme, 1 = untreated enzyme;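 active means activation factor of at least 2 at 5 µM in the primary screen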;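 further: 0 = wells with 2.5 mM tranylcypromine and 1 = vehicle-only wells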
CYP2C9 inh: blockers of cytochrome P450 2C9 activity – biochemical, luminescence, ADME assay, primary screen; CYP2C9 Supersomes, luciferin-H conversion; 20% of 96,000 active; inhibition, % at 5 µM;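 active means blocking of liver enzyme CYP2C9 beyond about 50% at 5 µM, limit read from the data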
Target sequence (P11712 whole entry, looked up): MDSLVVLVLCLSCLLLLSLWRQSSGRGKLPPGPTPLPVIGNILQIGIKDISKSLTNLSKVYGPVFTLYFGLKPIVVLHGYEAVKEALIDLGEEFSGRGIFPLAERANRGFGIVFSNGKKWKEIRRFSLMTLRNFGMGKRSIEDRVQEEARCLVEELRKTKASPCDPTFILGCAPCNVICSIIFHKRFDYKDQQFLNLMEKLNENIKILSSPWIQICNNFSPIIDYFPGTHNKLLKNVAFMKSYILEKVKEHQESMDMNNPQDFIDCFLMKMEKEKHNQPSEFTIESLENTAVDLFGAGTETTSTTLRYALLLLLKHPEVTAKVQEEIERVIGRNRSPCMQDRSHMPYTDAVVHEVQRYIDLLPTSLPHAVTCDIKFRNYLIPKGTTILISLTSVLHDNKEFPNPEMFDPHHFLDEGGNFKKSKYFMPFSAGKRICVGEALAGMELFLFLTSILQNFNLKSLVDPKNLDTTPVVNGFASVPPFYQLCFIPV
PostGolgi ctrl: growth inhibition of yeast control strain, primary screen, counter-screen for post-Golgi transport modulator project. AID 738, 2007. efflux-deficient yeast background strain, growth absorbance A615, 16 h. 5% of 98,000 active. inhibition, % at 10 µM
PostGolgi yeast: phenotypic screen on post-Golgi transport, primary screen; post-Golgi transport phenotypic cell assay; inhibition, % at 10 µM; 0.9% of 98,000 active; AID 739, 2007;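 further: yeast cells grown in 1536-well plates; yeast grown about 18 h at 30C before absorbance read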
CYP2C19 inh: blockers of cytochrome P450 2C19 activity – biochemical, luminescence, ADME assay, primary screen. P33261. CYP2C19 Supersomes, luciferin-H EGE luminescence, 30 min. inhibition, % at 5 µM. 21% of 96,000 active. AID 778, 2007;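 active means CYP2C19 inhibition above a set limit at 5 µM in the primary screen, cut at about 50% in these data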;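 further: plate controls were negative control wells for no effect and 2.5 mM tranylcypromine positive control for full effect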
CYP2C9 activ: human CYP2C9 activators, primary screen, biochemical, luminescence | activation factor at 5 µM | 1.4% of 96,000 active | recombinant CYP2C9, luciferin-H conversion; hits give high values; factor 1 = untreated enzyme, 0 = blocked | AID 1024, 2008;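 active means activation factor of 2 or more for CYP2C9 at a 5 µM dose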;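 further: 0 = sulfaphenazole-blocked wells and 1 = vehicle-only wells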
* hit, by the source's call; . = no result given. Unless noted, no stated cut-off is given here; in the data, active means inhibition above about 30%; inactive means the rest.

SMILES | CYP2C19 act | CYP2C9 inh | PostGolgi ctrl | PostGolgi yeast | CYP2C19 inh | CYP2C9 activ
Cc1ccc(/C=N/NC(=O)CCCOc2ccc(Cl)cc2Cl)cc1[N+](=O)[O-] | 0.9 | 32 | 16 | -7 | 9 | 0.7
Cc1ccc(C(=O)NCC2CCCO2)cc1N1CCCC1=O (centres undefined) | 1 | -6 | 5 | 0 | -4 | 1.1
Nc1nc(SCC(=O)NC2CCCCC2)[nH]c(=O)c1-c1ccccc1 | 0.8 | 13 | -10 | -4 | 25 | 0.9
CCC(C)NC(=O)Cn1cnc2sc(C)cc2c1=O (centres undefined) | 0.9 | 12 | 2 | 5 | 7 | 0.9
Cc1cc(C)n(-c2nc3c(c(=O)[nH]c(=O)n3C)n2CC(O)COc2ccccc2C)n1 (centres undefined) | 0.3 | 19 | 3 | -1 | 74* | 0.8
C/C(=N\OC(=O)c1cccc(C)c1)c1sc(-c2ccccc2)nc1C | 0.5 | 40 | 3 | -2 | 52* | 0.6
COc1ccccc1N(CC(=O)NCc1ccccc1)S(C)(=O)=O | 0.8 | 15 | -12 | -4 | 18 | 0.9
Cc1ccccc1NC(=O)Cn1c(C)nc2ccc(NC(=O)C3CC3)cc2c1=O | 0.9 | 36 | 9 | 0 | 5 | 0.6
COc1cccc(-c2cn3nc4c(nc3n2)CCCC4)c1 | 0 | 50* | 1 | -3 | 96* | 0.5
O=C(NCCC1=CCCCC1)C1CCN(C(=O)c2ccc(Cl)cc2)CC1 | 0.9 | 40 | -8 | -6 | 10 | 0.6
COc1ccc(S(=O)(=O)Nc2c(C(=O)O)[nH]c3ccccc23)c(OC)c1 | 0.9 | 61* | 13 | 7 | 6 | 0.4
CCn1c(C)nc2cc(C(=O)NNS(=O)(=O)c3c(C)c(C)cc(C)c3C)ccc21 | 0.5 | -2 | 15 | -5 | 55* | 1
COc1ccc(-c2cc(C(F)(F)F)n3ncc(C(=O)NCC4CCCO4)c3n2)cc1 (centres undefined) | 0.8 | 44 | -4 | 0 | 20 | 0.6
O=C(O)CCCC(=O)Nc1cccc(-c2nc3ccccc3[nH]2)c1 | 1 | 4 | 31* | 2 | 3 | 1
CSc1nnnn1CCn1nnnc1SC | 1.2 | 10 | -5 | -3 | -16 | 0.9
CCOC(=O)c1[nH]c2ccccc2c1NC(=O)Nc1ccc(OC)cc1 | 0.5 | 27 | 12 | 0 | 48 | 0.7
CO/N=C/NC(=O)c1cn(-c2ccc(F)cc2)c(=O)c2ccccc12 | 0.9 | 6 | 0 | 5 | 14 | 0.9
CC1CCN(S(=O)(=O)c2cccc(-c3nnc(-c4cccnc4)o3)c2)CC1 | 0.9 | 8 | 13 | -4 | 14 | 0.9
CCN1C(=O)CC(N2CCOCC2)C1=O (centres undefined) | 1 | -3 | 2 | 17 | -5 | 1
CCN(CC)S(=O)(=O)c1cc(NC(=O)C(=O)c2c(-c3ccccc3)cc3ccccn23)ccc1C | 0.6 | 54* | 13 | -2 | 43 | 0.5
Cc1ccc(C)c(CSc2nnc(CCN)o2)c1 | 0.1 | 74* | 6 | 14 | 90* | 0.3
COc1ccc(Cl)cc1C(=O)OCC(=O)NC(=O)c1cccn1C | 0.8 | -233 | 2 | 23 | 22 | 3.3*
Cc1ccc(CNC(=O)CN2C(=O)COc3ccc(C)cc32)cc1 | 0.3 | -12 | 10 | 0 | 69* | 1.1
CCOC(=O)c1cc2occc2n1Cc1ccc(F)cc1 | 1 | 20 | 28 | 5 | 0 | 0.8
COc1ccc(-n2c(C)c([N+](=O)[O-])c3ccc(O)c(CN4CCCCC4)c32)cc1 | 0.7 | 36 | -7 | -4 | 26 | 0.6
SMILES | CYP2C19 act | CYP2C9 inh | PostGolgi ctrl | PostGolgi yeast | CYP2C19 inh | CYP2C9 activ
O=C(NCCO)NC(=S)c1ccccc1 | 1 | 1 | -5 | -1 | 2 | 1
O=C(CCSc1ccccc1)Nc1ccc(S(=O)(=O)N2CCOCC2)cc1 | 0.4 | 85* | 17 | -9 | 55* | 0.2
COc1cccc(C(=O)N(Cc2ccc3c(c2)OCO3)Cc2nc3ccccc3c(=O)[nH]2)c1 | 0.3 | 81* | 4 | -11 | 74* | 0.2
CCOC(=O)C1CCCN(c2nnnn2-c2ccccc2)C1 (centres undefined) | 0.2 | 39 | -1 | -3 | 81* | 0.6
CC1CCCCN1C(=O)Cc1ccc(F)cc1 (centres undefined) | 0.3 | 22 | 19 | -5 | 75* | 0.8
CN(C)C(=O)c1ccccc1-c1ccccc1 | 0.8 | 6 | 3 | -6 | 23 | 0.9
COc1ccc(Cl)c(Cn2c(NCCCO)nc3c2c(=O)n(C)c(=O)n3C)c1 | 1 | 7 | -1 | 11 | 2 | 0.9
